The whole screen tested about 1,200 compounds, of which fewer than 10 were called active. The call rests on the fitted dose curve; in most records, active means well fitted curve in the direction sought with a large enough effect; inconclusive means small, poorly fitted or top-dose-only effect, or another doubt; inactive means no such curve, though single readings can be large or run the other way. The list is a sample of the results.
What follows are compounds tested against Transcriptional regulator ERG (Homo sapiens) (UniProt P11308) (assay: qHTS for Small Molecule Inhibitors of the ERG Ets/DNA interaction: TR assay against cherry picks). Conditions: ERG Ets domain-DNA fluorescence polarization, Texas red probe; series mostly up to 154 µM.
Text: The Ets family of proteins is a family of ~30 conserved transcription factors defined by the presence of an ~85 amino acid domain referred to as the Ets domain, which mediates sequence-specific DNA binding to a core DNA element GGAA/T.The Ets family member ERG has been linked to several neoplasms. […] More extensive studies of the effects of over-expression of ERG in prostate cells have recently been carried out and have shown that over-expression of ERG results in increased invasion. […] We will carry out a high throughout screen to identify inhibitors of the interaction between ERG and DNA using a fluorescence polarization (FP) assay with a His-tagged ERG Ets domain and fluorescently-labeled DNA probes to develop small molecule inhibitors of this interaction as probes to test this hypothesis and lay the groundwork for the development of targeted therapies against ERG. This is the confirmation against the cherry picks in theprimary screening assay. NIH Molecular Libraries Probe Production Network [MLPCN] NIH Chemical Genomics Center [NCGC] Grant: NS066464 PI Name: John Bushweller, University of Virgina
1.5 ul of protein solution (1 uM ERG domain in 300mM KCl, 50mM Tris-HCl, 1mM EDTA, 1mM DTT, pH 7.5); 20 nl Control plate and compound library plate; 1.5 ul mixture of 5 nM Fluorescein-DNA and 100nM Texas-615-DNA solution in same buffer as above solution; measure fluorescence polarization sequentially for fluorescein (Excitation = 480 nm, Emission = 535s, 535p nm) and Texas red (Excitation = 555 nm, Emission = 632s, 632p nm).

Chain of Transcriptional regulator ERG (Homo sapiens) (P11308 whole entry, looked up, the tested form may be a part): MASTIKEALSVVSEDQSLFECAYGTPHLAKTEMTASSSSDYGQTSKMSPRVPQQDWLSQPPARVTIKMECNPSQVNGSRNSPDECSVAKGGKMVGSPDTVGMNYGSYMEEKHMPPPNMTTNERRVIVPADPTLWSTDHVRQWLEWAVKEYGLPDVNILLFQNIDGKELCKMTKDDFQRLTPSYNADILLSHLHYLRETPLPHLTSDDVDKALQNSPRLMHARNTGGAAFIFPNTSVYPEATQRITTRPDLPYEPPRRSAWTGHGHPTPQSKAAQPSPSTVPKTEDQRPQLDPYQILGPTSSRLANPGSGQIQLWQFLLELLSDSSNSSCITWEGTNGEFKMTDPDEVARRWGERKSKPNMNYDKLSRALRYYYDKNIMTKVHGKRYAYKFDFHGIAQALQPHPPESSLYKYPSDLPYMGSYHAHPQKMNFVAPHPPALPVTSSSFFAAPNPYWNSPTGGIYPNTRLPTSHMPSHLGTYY

outcome, inactive:
CCOc1ccc(NC(=O)Cc2c(C(=O)O)n(C)c3ccccc23)cc1, CN(CC(=O)NC(=O)NC1CCCCC1)CC(=O)Nc1ccc(Cl)cc1, NC(=O)Nc1ccc(C(=O)OCC(=O)NC2CCCc3ccccc32)cc1 (stereo not given), Cc1ccccc1S(=O)(=O)N(CC(O)CN1C(=O)NC(C)(C)C1=O)c1ccccc1 (stereo not given), Cn1cc2c(=O)n(/N=C/c3ccccc3)cnc2n1, O=C(O)CN1C(=O)C(=O)N(Cc2ccc(C(F)(F)F)cc2)C1=O, Cn1cccc1C(=O)OCC(=O)Nc1ccc2[nH]c(=O)[nH]c2c1, CCC(C)NCCOc1ccc(C)cc1[N+](=O)[O-] (stereo not given), CC(C)n1c(SCc2ccccc2F)nc2c1c(=O)n(C)c(=O)n2C, CCc1ccc2c(c1)c(=O)c(C(=O)c1ccc(C)cc1)cn2CC(=O)Nc1ccccc1C, COc1ccc(C(=O)N2CCc3ccc(NC(=O)c4ccccn4)cc3C2)cc1F, CCN(CC(=O)Nc1ccc(N2CCOCC2)cc1)CC(=O)NC(C)(C)C, Cc1ccc(C)c(N(CC(=O)NCc2ccco2)C(=O)CNS(=O)(=O)c2ccc(F)cc2)c1, O=C(OCC(=O)N1CCN(c2ccccc2)CC1)c1cccc([N+](=O)[O-])c1, O=C(Nc1ccc(NS(=O)(=O)c2ccc([N+](=O)[O-])cc2)cc1)c1ccco1, Oc1ccccc1CN1CCCC(N2CCN(c3cccc(C(F)(F)F)c3)CC2)C1 (stereo not given), O=C(NNC(=O)c1sccc1-n1cccc1)Nc1ccccc1, CCOC(=O)c1c(NC(=O)C(C)Sc2cn(CCNC(=O)c3ccc(OC)c(OC)c3)c3ccccc23)sc2c1CCC2 (stereo not given), CC(=O)NCc1ccc(S(=O)(=O)N2CCN(c3ccccn3)CC2)cc1, CN(C(=O)COC(=O)c1cc(S(=O)(=O)N2CCOCC2)ccc1F)C1CCS(=O)(=O)C1 (stereo not given), Cn1c(SCc2nnc(-c3ccccc3)o2)nc2ccccc21, COc1cccc(OC)c1C(=O)Nn1c(-c2cccs2)nc2ccccc2c1=O, Cc1cc(C)c2nc(NC(=O)[C@@H](NC(=O)c3cccc(S(=O)(=O)N4CCOCC4)c3)C(C)C)sc2c1, S=C(NCCc1ccccc1)Nc1ccc(Cl)cc1Cl, CN(C)Cc1cc2ccccc2c2c1COC2, O=C(NCC1CCN(S(=O)(=O)c2ccccc2)CC1)Nc1ccc(F)cc1, O=C1/C(=C/c2cccs2)Sc2ccccc21, Cc1ccc(N(CC(=O)NC2CCCC2)C(=O)CNC(=O)c2cccs2)c(C)c1, COc1ccc(N(C(=O)c2snc(C(N)=O)c2N)C(C(=O)NCC2CCCO2)c2ccc3ncccc3c2)cc1OC (stereo not given), Cc1ccc(-c2[nH]c(-c3ccc(C(=O)O)cc3)nc2-c2ccccc2)cc1, Cc1ccccc1OCc1nc(-c2ccc(NC(=O)c3ccc4c(c3)OCO4)cc2)no1, CCOCCCNCC(=O)Nc1ccc(S(=O)(=O)NC(C)CC)cc1 (stereo not given), CC1CCN(C(=O)COC(=O)c2ccc(=O)n(Cc3ccccc3)n2)CC1, C=CCN1C(=O)c2ccc(C(=O)Nc3ccccn3)cc2C1=O, Cc1cccc(NC(=O)c2cc3ccccc3nc2C)c1, CC(=O)Nc1ccc(S(=O)(=O)N[C@@H](C)C(=O)N2CCN(C/C=C/c3ccccc3)CC2)cc1, COc1ccc(CN2CCC(C(=O)N3CCCC(C)C3)CC2)cc1OC (stereo not given), Cc1ccc(NS(=O)(=O)c2cc(Br)cnc2N)c(Cl)c1, CCOc1cc(S(=O)(=O)n2ccc(C)n2)ccc1Br, COc1ccc(NC(=O)C2CC(=O)n3c(nc4ccccc43)N2)cc1 (stereo not given), COc1ccc(OC)c(NC(=O)c2cccc(NC(=O)c3ccccc3)c2)c1, COc1ccc(CNCCC2(C(C)C)CCOC(C)(C)C2)cc1 (stereo not given), O=C(NCCCN1CCOCC1)c1ccc(CSc2ccc(Cl)cc2)cc1, O=C(CN1C(=O)CS/C1=C\c1nc(-c2ccc(Cl)cc2)cs1)Nc1cccnc1Cl, NCCNc1ccc2nnnn2n1, CCN(CC)S(=O)(=O)c1cccc(-c2nc3n(n2)Cc2ccccc2-3)c1, O=C(COc1ccc(-c2ccccc2)cc1)N1CCN(C(=O)c2cccs2)CC1, Cc1cc(/C=C(\C#N)C(=O)Nc2ccccc2)c(C)n1-c1ccc(C(=O)O)cc1, Cc1ccc(C=Nc2cccnc2N)cc1, CC(C)C1NC(=S)N(Cc2ccccc2)C1=O (stereo not given), Cc1nc2ccccc2c(=O)n1NC(=O)c1cccnc1Cl, COc1ccc(CCn2c(C)cc(C(=O)COC(=O)c3cnc(C)cn3)c2C)cc1, CCC(CC)COC(=O)C(C#N)c1nc2ccccc2nc1N1CCN(CC)CC1 (stereo not given), CCc1ccccc1N(CC(=O)NCc1ccco1)C(=O)CCC(=O)Nc1ccccn1, COc1ccc(NC(=O)CSCC(=O)N(C)Cc2cccc(OC)c2OC)cc1, CN(C)c1ccc2c3c(ccc(N(C)C)c13)C(=O)OC2, COc1ccc(NC(=S)NCc2ccc3c(c2)cc(C)n3C)cc1, Cc1cc2cc(CNC(=O)c3ccc(S(=O)(=O)N4CCCCC4)cc3)ccc2n1C, COc1cc(OC)c(N(C)S(=O)(=O)c2cccc(C(=O)NC(C)C3CC4CCC3C4)c2)cc1Cl (stereo not given), Nc1nc(Cl)c2ncn(C3OC(CO)C(O)C3O)c2n1 (stereo not given), CC(C)(C)c1ccc(OCC(=O)Nc2cccc(S(=O)(=O)NC3=NCCCCC3)c2)cc1, CCc1nc2ccccc2c(C(=O)NCc2ccccc2)c1C, COC(=O)c1cc(NC(=O)c2c(Cl)cnn2C)cc(C(=O)OC)c1, O=C(CC(c1ccccc1)c1cc(Cl)ccc1O)NCCCN1CCOCC1 (stereo not given), Cc1cccc(N2C(=O)CC(Cn3nc(C)cc3C)C2=O)c1 (stereo not given), CC1=CC(=O)C(C(C)C)=C/C1=C(\c1cc(C(C)C)c(OP(=O)(O)O)cc1C)c1ccccc1C(=O)O, Nc1c(C(=O)O)cnn1-c1ccccc1, OC(Cn1cnnc1)c1ccccc1 (stereo not given), COc1ccccc1NS(=O)(=O)c1cc(C(=O)N2CCCC2)ccc1C, COc1ccc(-c2nc3n(n2)C(c2ccccc2OC)C(C(=O)Nc2cccnc2)=C(C)N3)cc1 (stereo not given), COc1ccc2c(CCNC(=O)/C=C/c3ccc(OC)c(OC)c3)c[nH]c2c1, O=C(/C=C/c1ccc([N+](=O)[O-])cc1)NCc1ccco1, CC1(C)C2CCC1(CS(=O)(=O)N1CCC(C(N)=O)CC1)C(=O)C2 (stereo not given), CC(C)CNC(=O)CCc1nc(-c2ccccc2)no1, COc1ccc(N/C=C(\C(C)=O)c2ccc(OC)c(OC)c2)cc1OC, O=C(CNC(=S)N(CCCN1CCOCC1)Cc1cccs1)NC1CCCCC1, O=C(COc1ccc(F)cc1)Nc1nnc(-c2ccncc2)s1, COc1ccc(CCCC(=O)Nc2cc(C)ccc2OC)cc1, CCOC(=O)C1CCCN(C(=O)c2nn(-c3ccc(C)cc3)c(=O)n(C)c2=O)C1 (stereo not given), O=[N+]([O-])c1ccc(S(=O)(=O)N/N=C/c2ccsc2)cc1, O=C(Nc1ccc(N2CCOCC2)cc1)c1ccc2nc(-c3ccco3)c(-c3ccco3)nc2c1, CCn1c(=O)cc(OCC(=O)Nc2ccccc2C#N)c2ccccc21, CCOC(=O)C(=O)c1c(-c2ccccc2)nc2ccccn12, O=C(NCC(=O)N(c1ccccc1)C(C(=O)NC1CCCCC1)c1cccnc1)c1ccco1 (stereo not given), C[C@H](CO)N1C[C@H](C)[C@@H](CN(C)CC2CC2)Oc2c(NC(=O)C3CC3)cccc2C1=O, CCOc1ccccc1C1CC(c2ccc(Br)cc2)Nc2nc(N)nn21 (stereo not given), COc1ccc(/C=C/C(=O)Nc2c(C(=O)O)[nH]c3ccccc23)cc1OC, COc1ccc(-c2noc(Cn3c(=O)c4ccccc4n(CC(=O)Nc4cccc(C(F)(F)F)c4)c3=O)n2)cc1, COCCNC(=O)CSc1nc2ccccc2c(=O)n1-c1cccc(OC)c1, CCCCSc1cc(=O)n(-c2ccccc2)nc1C(=O)OCC, COc1c2c(c(CCC(=O)O)c3c1C=CC(C)(C)O3)OC(C)(C)C=C2, CC1Cc2ccccc2N1CC(=O)Nc1ccc2c(c1)OCO2 (stereo not given), CCC(C)NCCCOc1ccc(C)cc1OC (stereo not given), CCc1ccc(S(=O)(=O)NC2CC(C)(C)NC(C)(C)C2)cc1, Cc1cc2nc(-c3ccc[nH]c3=O)n(Cc3ccccc3F)c2cc1C, COc1ccc(OCCN2CCN(C(=O)c3ccc(OC(F)F)c(OC)c3)CC2)cc1, COc1ccc(C(=O)N(C)Cc2ccc(C)o2)cc1OC1CCN(C(C)C)CC1, COC(=O)C(CSCc1ccccc1)NC(=O)CSc1nc(N)cc(=O)[nH]1 (stereo not given), COc1ccc2cc(CO)c(Cl)nc2c1, Cc1cccc(-c2cnn(-c3cccc([N+](=O)[O-])c3)c2N)c1, CC(=O)Nc1ccc(SCC(=O)N(C)C2CCS(=O)(=O)C2)cc1 (stereo not given), CC(C)=CCOc1ccc2ccc(=O)oc2c1, CCOC(=O)COc1ccc(/C=C2/C(=O)NN(c3ccc(F)cc3)C2=O)cc1OC, Cc1ccc(-c2nnn(CC(=O)N(c3ccccc3)C(C(=O)NCC3CCCO3)c3ccc(F)cc3)n2)o1 (stereo not given), Cc1ccc(CNC(=O)COc2ccc(S(=O)(=O)N3CCCC3)cc2)cc1
